This passage reports Potency results from PubChem BioAssay (NCATS).

Structures are written as SMILES. Results filed as inconclusive are left out. A call without a number means that no potency is given here. Activity calls are given as the source filed them. Calls come from the whole dose curve; as a rule, active = well fitted cell-killing curve with a large enough effect; inconclusive = small, poorly fitted or top-dose-only effect; inactive = flat fitted curve, though single readings scatter.
Potency is the fitted concentration of half-maximal effect.

The nature of the test: qHTS of pediatric cancer cell lines to identify multiple opportunities for drug repurposing: Primary screen for RD cells (AID 1347104). Note: nearly all actives have a fitted effect of over 55% in size. As to conditions: RD rhabdomyosarcoma viability, CellTiter-Glo luminescence, 48 h; series mostly up to 46 µM. The text has this:
Drug repurposing or repositioning has been offered as a strategy for drug development in oncology programs. This approach has special potential for childhood cancers and other rare or orphan diseases, where the expected return on new drug development has been a disincentive to pharmaceuticals. […] In this project we exploit the poly-pharmacology of drugs to discover new indications via phenotypic screening of a panel of 19 well-characterized cell lines derived from solid tumors seen in children and adolescents. The goal is to identify approved drugs with previously unrecognized anticancer properties that has the potential to reveal new mechanisms and biological processes involved in carcinogenesis or drug resistance. We employed a titration-based paradigm (quantitative high-throughput screening or qHTS), where all compounds were tested at multiple concentrations for their effect on cell viability. Concentration-response curves (CRCs) were derived directly from the primary screen, and both potency and efficacy values were used to identify compounds with robust bioactivity profiles. We screened the NIH Chemical Genomics Center (NCGC) Pharmaceutical Collection (NPC) and Mechanism Interrogation Plate (MIPE) small molecule collections of approved and investigational compounds against these cell lines; and measured metabolically active cells after 48 hours of compound treatment as a proxy for cell viability. […] Assay Submitter: Nathalia J. Martinez, National Center for Advancing Translational Sciences, National Institutes of Health, Rockville, MD, USA; email: natalia.martinez@nih.gov Shen, M et al. Quantitative high-throughput phenotypic screening of pediatric cancer cell lines identifies multiple opportunities for drug repurposing. Oncotarget 2017 Dec 19;9(4):4758-4772. PMID 29435139.
The cells were obtained from University of North Carolina (UNC), Pediatric Preclinical Testing Program (PPT), and Coriell Institute (CI). qHTS cell viability assay: Cells were assayed in growth media at a density of 500-1,000 cells/well. Five microliters of cells were dispensed into 1,536-well, white, solid-bottom, TC-treated plates (Greiner Bio One) using a multidrop dispenser and incubated at 37 degrees C, 5% CO2, under a humidified atmosphere for 5 hours. Twenty-three nanoliters of compounds and controls (neutral control DMSO or positive control bortezomib at final concentration of 2.3 µM) were subsequently transferred by Kalypsys pintool. For primary screens, the MIPE collection was tested at 11-point dilutions (final concentrations range from 0.78 nM to 46 µM) and the NPC collection at 8-point dilutions (final concentrations range from 0.59 nM to 46 µM). Compounds tested in follow-up screens were assayed at 11-point dilutions. Cells were incubated for 48 hours, followed by addition of 3 µL of CellTiter-Glo (Promega). After a 15 min incubation at room temperature, samples were analyzed for luminescence intensity using a ViewLux High-throughput CCD imager equipped with clear filters.
(In general: In qHTS, concentration-response curves come from the screen itself.)
`CC(=O)OC[C@H]1O[C@@H](OC(C)=O)[C@H](OC(C)=O)[C@@H]1OC(C)=O`: the Potency result was “inactive”.
Then `CCOC(=O)C(=O)CCc1ccccc1`, with “inactive”.
In the case of `CCCC(=O)O[C@]1(C(=O)COC(=O)CC)CC[C@H]2[C@@H]3CCC4=CC(=O)CC[C@]4(C)[C@H]3[C@@H](O)C[C@@]21C` it was “inactive”.
In the case of `O=c1[nH]sc2cc(Cl)ccc12`, the Potency result is “inactive”.
Consider `CN1[C@@H]2CC[C@H]1CC(NC(=O)n1c(=O)[nH]c3ccccc31)C2` (stereo not given in full), for which the Potency result is “inactive”.
Then `CCOC(=O)c1cc(=O)c2c(OCC(COc3cccc4oc(C(=O)OCC)cc(=O)c34)OC(=O)[C@@H](N)CCCCN)cccc2o1`, with “inactive”.
Regarding `CO/N=C(/C(=O)N[C@@H]1C(=O)N2C(C(=O)[O-])=C(C[n+]3ccn4ncccc43)CS[C@H]12)c1nsc(N)n1`, the Potency result is “inactive”.
Turning to `CCN(CC)CC(=O)Oc1ccc(NC(C)=O)cc1`, the Potency result was “inactive”.
In the case of `COC(=O)/C=C\C(=O)OC` it was “inactive”; in that of `CCCCC(O)/C=C(C)/C=C/C=C/C(=O)N1CCCC1=O` (stereo not given), “inactive”; in that of `OC[C@]1(O)OC[C@@H](O)[C@H](O)[C@@H]1O`, “inactive”.
As to `CC(C)C[C@H](NC(=O)CNC(=O)[C@H](Cc1ccc(O)cc1)NC(=O)[C@H](CO)NC(=O)[C@H](Cc1c[nH]c2ccccc12)NC(=O)[C@H](Cc1cnc[nH]1)NC(=O)[C@@H]1CCC(=O)N1)C(=O)N[C@@H](CCCN=C(N)N)C(=O)N1CCC[C@H]1C(=O)NCC(N)=O` (stereo in doubt), the Potency entry is “inactive”.
In the case of `O=C(NN1CCCC1)NS(=O)(=O)c1ccc(Cl)cc1`, the Potency entry was “inactive”.
Turning to `CC[N+](CC)(CC)CCOC(=O)C(C1CCCC1)C1CCCC1`, the Potency result was “inactive”.
Consider `Cc1ccc(-c2ccccc2C#N)cc1`, for which the Potency result is “inactive”.
For `O=C(O)c1cn(C2CC2)c2cc(Cl)c(F)cc2c1=O`, the Potency result is “inactive”.
Take `COc1cc(C=O)ccc1O`: the Potency entry is “inactive”.
Consider `CCCCCCn1c(=O)c2c(ncn2C)n(C)c1=O`, for which the Potency result was “inactive”.
Regarding `CC[C@@]1(O)C(=O)OCc2c1cc1n(c2=O)Cc2c-1nc1ccccc1c2/C=N/OC(C)(C)C`, the Potency is 668 nM (active).
Then `CCN1CCN(C(=O)N[C@@H](C(=O)N[C@@H]2C(=O)N3[C@@H]2SC(C)(C)[C@H]3C(=O)O)c2ccccc2)C(=O)C1=O`, with “inactive”.
Then `CCOC(=O)c1ccc(OCCN2C[C@H](O)[C@@H](O)[C@H](O)[C@H]2CO)cc1`, with “inactive”; and `O=C(CO)[C@@H](O)[C@H](O)[C@@H](O)CO`, with “inactive”.
For `CC(C)(Oc1ccc(Cl)cc1)C(=O)OCCCOC(=O)C(C)(C)Oc1ccc(Cl)cc1`, the Potency entry was “inactive”.
With `O=C(Oc1ccccc1)c1cccc(C(=O)Oc2ccccc2)c1`, the Potency entry was “inactive”.
Regarding `CO[C@@H]1[C@@H](OC)[C@H](C)[C@@](O)(CC(=O)O)O[C@H]1[C@H](C)[C@H]1O[C@@]2(CC[C@@](C)([C@H]3CC[C@@](C)([C@@H]4O[C@@H]([C@H]5O[C@](C)(O)[C@H](C)C[C@@H]5C)C[C@@H]4OC4C[C@H](OC)[C@@H](OC)[C@H](C)O4)O3)O2)C[C@H](O)[C@H]1C` (stereo not given in full), the Potency is 4730 nM (active).
In the case of `OCc1cccnc1` it was “inactive”.
As to `O=c1[nH]c(=O)n([C@H]2O[C@H](CO)[C@@H](O)[C@@H]2O)cc1/C=C\Br`, the Potency entry was “inactive”.
In the case of `OCCCc1ccccc1`, the Potency result was “inactive”.
Take `CCC(=O)O[C@]1(C(=O)COC)[C@@H](C)C[C@H]2[C@@H]3CCC4=CC(=O)C=C[C@]4(C)C3(F)[C@@H](O)C[C@@]21C` (stereo not given in full): the Potency result is “inactive”.
As to `CC(NC(CCc1ccccc1)C(=O)O)C(=O)N1C(=O)N(C)CC1C(=O)O` (stereo not given), the Potency entry was “inactive”.
Take `NS(=O)(=O)c1cc(C(=O)NN2C[C@H]3[C@H]4CCC(C4)[C@H]3C2)ccc1Cl`: the Potency entry was “inactive”.
With `C=CC[N+]1([C@H]2C[C@H]3[C@@H]4CC[C@H]5C[C@H](OC(C)=O)[C@@H](N6CCCCC6)C[C@]5(C)[C@H]4CC[C@]3(C)[C@H]2OC(=O)CC)CCCCC1`, the Potency result is “inactive”.
In the case of `CC(C)(C)c1nnc(NS(=O)(=O)c2ccccc2)s1` it was “inactive”; in that of `CCOc1ccc(NS(=O)(=O)c2ccc(N)cc2)nn1`, “inactive”.
With `CCOC(=O)O[C@]1(C(=O)OCCl)CC[C@H]2[C@@H]3CCC4=CC(=O)C=C[C@]4(C)[C@H]3[C@@H](O)C[C@@]21C`, the Potency result was “inactive”.
Regarding `O=C1CC[C@H](C(=O)N2CCCCC2)N1`, the Potency entry is “inactive”.
Then `N#CC1(c2ccc(F)cc2)CCC(=O)CC1`, with “inactive”.
With `CC1c2ccccc2CN1NC(=O)c1ccc(Cl)c(S(N)(=O)=O)c1` (stereo not given), the Potency entry was “inactive”.
As to `Nc1c(NC/C=C\COc2cc(CN3CCCCC3)ccn2)c(=O)c1=O`, the Potency entry is “inactive”.
Turning to `CCc1cccc2c(CCO)c[nH]c12`, the Potency result is “inactive”.
